In PubChem BioAssay AID1159580 (chemical genetic matrix, 2015):
Out of some 5,500 compounds screened, about 2,000 (36%) were called active. Roughly 18% stayed inconclusive and do not appear here. Cut-off read from the data, not from the text of the source: active = normalized growth mostly below about 0.91 (no sharp cut-off); inconclusive = no clear call, values can overlap the other calls; inactive = mostly above about 0.92. The list shows a part of the results.

Experiment: chemical genetic growth profiling, strain panel (AID 1159580);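 note: tested at 20 µM; growth read once vehicle control cultures reached saturation at 30 °C; 1 = growth at the plate median or of vehicle wells; lower values mean less growth of the strain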
Details: growth OD

Measured: normalized growth

CC[N+]1(C)CCCC(OC(=O)C(O)(c2ccccc2)c2ccccc2)C1 (stereo not given)
inactive: S. cerevisiae deletion strains, locus YJR066W, strain TOR1, active compounds read low 0.954 | S. cerevisiae deletion strains, locus YKL009W, strain mrt4, active compounds read low 1.01 | S. cerevisiae deletion strains, locus YKL068W, active compounds read low 1.01 | S. cerevisiae deletion strains, locus YKL085W, strain MDH1 (second series), active compounds read low 0.994 | S. cerevisiae deletion strains, locus YKL085W, strain MDH1, active compounds read low 0.994 | S. cerevisiae deletion strains, locus YKL160W, strain elf1, active compounds read low 1.01 | S. cerevisiae deletion strains, locus YKL190W, strain CNB1, active compounds read low 1.01 | S. cerevisiae deletion strains, locus YKR001C, strain vps1, active compounds read low 1.02 | S. cerevisiae deletion strains, locus YKR026C, strain gcn3, active compounds read low 1.04 | S. cerevisiae deletion strains, locus YKR091W, strain srl3, active compounds read low 1.02 | S. cerevisiae deletion strains, locus YLL001W, strain dnm1, active compounds read low 1.01 | S. cerevisiae deletion strains, locus YLL026W, active compounds read low 1.02 | S. cerevisiae deletion strains, locus YLL041C, strain sdh2, active compounds read low 1.02 | S. cerevisiae deletion strains, locus YLR027C, strain aat2, active compounds read low 1.01 | S. cerevisiae deletion strains, locus YLR039C, strain RIC1, active compounds read low 1.03 | S. cerevisiae deletion strains, locus YLR058C, strain SHM2, active compounds read low 1.01 | S. cerevisiae deletion strains, locus YLR102C, strain apc9, active compounds read low 1 | S. cerevisiae deletion strains, locus YLR113W, strain HOG1, active compounds read low 1.05 | S. cerevisiae deletion strains, locus YLR221C, strain rsa3, active compounds read low 1.01 | S. cerevisiae deletion strains, locus YLR258W, strain gsy2, active compounds read low 1.02 | S. cerevisiae deletion strains, locus YLR262C, strain YPT6 (second series), active compounds read low 1.02 | S. cerevisiae deletion strains, locus YLR262C, strain YPT6, active compounds read low 1.07 | S. cerevisiae deletion strains, locus YLR268W, strain sec22, active compounds read low 1.01 | S. cerevisiae deletion strains, locus YLR320W, strain mms22, active compounds read low 1.02 | S. cerevisiae deletion strains, locus YLR330W, strain CHS5, active compounds read low 1.01 | S. cerevisiae deletion strains, locus YLR342W, strain FKS1 (second series), active compounds read low 1.03 | S. cerevisiae deletion strains, locus YLR342W, strain FKS1, active compounds read low 1.03 | S. cerevisiae deletion strains, locus YLR357W, strain rsc2, active compounds read low 1.02 | S. cerevisiae deletion strains, locus YLR370C, strain arc18, active compounds read low 1.03 | S. cerevisiae deletion strains, locus YLR371W, strain rom2, active compounds read low 1.01 | S. cerevisiae deletion strains, locus YLR384C, strain iki3, active compounds read low 1.02 | S. cerevisiae deletion strains, locus YLR418C, strain cdc73, active compounds read low 1.03 | S. cerevisiae deletion strains, locus YML016C, strain PPZ1, active compounds read low 1 | S. cerevisiae deletion strains, locus YML032C, strain rad52, active compounds read low 1.02 | S. cerevisiae deletion strains, locus YML120C, strain ndi1, active compounds read low 1.01 | S. cerevisiae deletion strains, locus YML124C, strain tub3, active compounds read low 1.01 | S. cerevisiae deletion strains, locus YMR058W, strain fet3, active compounds read low 1.02 | S. cerevisiae deletion strains, locus YMR078C, strain ctf18, active compounds read low 0.998 | S. cerevisiae deletion strains, locus YMR125W, strain sto1, active compounds read low 1.02 | S. cerevisiae deletion strains, locus YMR129W, active compounds read low 1.03 | S. cerevisiae deletion strains, locus YMR205C, strain PFK2, active compounds read low 1.03 | S. cerevisiae deletion strains, locus YMR223W, strain ubp8, active compounds read low 1.03 | S. cerevisiae deletion strains, locus YMR231W, strain pep5, active compounds read low 1.03 | S. cerevisiae deletion strains, locus YMR263W, strain SAP30, active compounds read low 1.01 | S. cerevisiae deletion strains, locus YMR307W, strain GAS1, active compounds read low 1.1 | S. cerevisiae deletion strains, locus YNL067W, strain RPL9B, active compounds read low 1.01 | S. cerevisiae deletion strains, locus YNL071W, strain lat1, active compounds read low 1.02 | S. cerevisiae deletion strains, locus YNL128W, strain TEP1, active compounds read low 1.03 | S. cerevisiae deletion strains, locus YNL153C, strain GIM3, active compounds read low 0.997 | S. cerevisiae deletion strains, locus YNL183C, strain NPR1, active compounds read low 0.942 | S. cerevisiae deletion strains, locus YNL209W, strain ssb2, active compounds read low 1.02 | S. cerevisiae deletion strains, locus YNL233W, strain BNI4, active compounds read low 1.01 | S. cerevisiae deletion strains, locus YNL248C, strain rpa49, active compounds read low 1.02 | S. cerevisiae deletion strains, locus YNL250W, strain rad50, active compounds read low 1.01 | S. cerevisiae deletion strains, locus YNL271C, strain bni1, active compounds read low 1.03 | S. cerevisiae deletion strains, locus YNL298W, strain CLA4, active compounds read low 1.01 | S. cerevisiae deletion strains, locus YNL307C, strain MCK1, active compounds read low 1.02 | S. cerevisiae deletion strains, locus YNL322C, strain KRE1 (second series), active compounds read low 1.01 | S. cerevisiae deletion strains, locus YNL322C, strain KRE1, active compounds read low 1.01 | S. cerevisiae deletion strains, locus YNR049C, strain mso1, active compounds read low 1.02 | S. cerevisiae deletion strains, locus YNR052C, strain pop2, active compounds read low 1.02 | S. cerevisiae deletion strains, locus YOL006C, strain TOP1, active compounds read low 1 | S. cerevisiae deletion strains, locus YOL012C, strain htz1 0.812 | S. cerevisiae deletion strains, locus YOL147C, strain pex11, active compounds read low 1.01 | S. cerevisiae deletion strains, locus YOR001W, strain rrp6, active compounds read low 1.01 | S. cerevisiae deletion strains, locus YOR061W, strain CKA2, active compounds read low 1.01 | S. cerevisiae deletion strains, locus YOR069W, strain VPS5, active compounds read low 1.01 | S. cerevisiae deletion strains, locus YOR070C, strain gyp1, active compounds read low 1.01 | S. cerevisiae deletion strains, locus YOR080W, strain dia2, active compounds read low 1.01 | S. cerevisiae deletion strains, locus YOR083W, strain WHI5, active compounds read low 1.01 | S. cerevisiae deletion strains, locus YOR106W, strain vam3, active compounds read low 1.02 | S. cerevisiae deletion strains, locus YOR136W, strain idh2, active compounds read low 1.01 | S. cerevisiae deletion strains, locus YOR144C, strain elg1, active compounds read low 1.01 | S. cerevisiae deletion strains, locus YOR184W, strain ser1, active compounds read low 1 | S. cerevisiae deletion strains, locus YOR231W, strain MKK1, active compounds read low 1.03 | S. cerevisiae deletion strains, locus YOR265W, strain rbl2, active compounds read low 1.01 | S. cerevisiae deletion strains, locus YOR270C, strain vph1, active compounds read low 1.1 | S. cerevisiae deletion strains, locus YOR290C, strain snf2, active compounds read low 1.01 | S. cerevisiae deletion strains, locus YOR316C, strain cot1, active compounds read low 1.01 | S. cerevisiae deletion strains, locus YPL051W, strain arl3, active compounds read low 1.01 | S. cerevisiae deletion strains, locus YPL078C, strain atp4, active compounds read low 1.02 | S. cerevisiae deletion strains, locus YPL106C, strain sse1, active compounds read low 1.02 | S. cerevisiae deletion strains, locus YPL240C, strain hsp82, active compounds read low 1.04 | S. cerevisiae deletion strains, locus YPL256C, strain CLN2, active compounds read low 1.04 | S. cerevisiae deletion strains, locus YPR119W, strain clb2, active compounds read low 1.01 | S. cerevisiae deletion strains, locus YPR141C, strain kar3, active compounds read low 1.01 | S. cerevisiae deletion strains, locus YPR163C, strain tif3, active compounds read low 1.01 | S. cerevisiae deletion strains, locus YPR167C, strain met16, active compounds read low 1.01 | S. cerevisiae deletion strains, strain wtn01, active compounds read low 1.01 | S. cerevisiae strains, strain wild type, active compounds read low 1.01
